Laboratory results from PubChem BioAssay AID686978 (National Center for Advancing Translational Sciences (NCATS), 2013).
Among all 420,000 compounds or so, about 64,000 (15%) were called active. Not shown: some 27% with an inconclusive outcome. The call rests on the fitted dose curve; in most records, active means well fitted inhibition curve with a large enough effect; inconclusive means small, poorly fitted or top-dose-only effect; inactive means flat fitted curve, though single readings scatter. Not all results are given here. Where a call stands in place of a potency, no number is given.

Test: qHTS for Inhibitors of human tyrosyl-DNA phosphodiesterase 1 (TDP1): qHTS in cells in absence of CPT; further: nearly all actives have a fitted effect of over 55% in size
Conditions: DT40 Tdp1-/- hTDP1 cells, no CPT, ATP luminescence, 48 h; activity change, negative = growth inhibition: at 46.2 µM (top of the series)
Summary of the method: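 Cells were dispensed at 400 per well, compounds added by pin tool, plates incubated ≥48 hr at 37 °C, then CellTiter-Glo added for 30 min at room temperature before luminescence reading. Line: DT40 Tdp1-/- complemented with hTDP1; camptothecin omitted.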
Potency means the concentration at half of the fitted maximal effect.

Compound	Potency
C=CCOc1c(CNn2cn[nH]c2=S)cccc1OC	inactive
CCCCc1nc2cc(C(=O)NCCc3cnn(C)c3)ccc2o1	inactive
Cc1ccc(F)cc1NC(=O)c1ccc2c(c1)OCO2	inactive
CCOC(=O)C(C)n1cnc2c(nnn2-c2cccc(OC)c2)c1=O (stereo not drawn)	inactive
CCOC(=O)N1CCN(C(=O)c2cn(C)c3ccc(S(=O)(=O)N(CC)CC)cc3c2=O)CC1	inactive
Cc1cccc(CC(=O)Nc2c3c(nn2-c2cccc(Cl)c2)CS(=O)C3)c1 (stereo not drawn)	inactive
COc1ccc(NS(=O)(=O)c2cccc3nsnc23)cc1Cl	inactive
COc1ccc(NC(=O)C2=CC(c3ccc(OC)c(OC)c3)=NS(=O)(=O)N2C)cc1	23.1 µM (active)
O=C1N/C(=C/c2cccs2)C(=O)N1Cc1ccc(F)cc1	inactive
O=C(NCc1cccnc1)c1cc(C2CCCN(C(=O)C3CCCCC3)C2)on1 (stereo not drawn)	inactive
C=CCOc1ccc(C(=O)Nc2ccccc2C(=O)N2CCCC2)cc1	inactive
OCCN1CCOCCOCCN(CCO)CCN(CCO)CC1	inactive
Cc1nn(Cc2ccc(F)cc2)c(C)c1NC(=O)c1cc(CC(C)C)on1	20.6 µM (active)
Cc1ccc(-c2csc(N3CCN(c4cc5c(cc4Cl)nc(-c4ccncc4)n5CCOCCO)CC3)n2)cc1	29.1 µM (active)
CCc1ccc(C2C(C#N)=C(N)Oc3n[nH]c(CC(=O)OC)c32)cc1 (stereo not drawn)	inactive
Cc1c(S(=O)(=O)NC(C)c2ccccc2)c(=O)n(C)c(=O)n1C (stereo not drawn)	inactive
COC(=O)c1ccc(OCC(=O)NC(C)(C)C)cc1	inactive
O=S(=O)(c1ccc(-c2ccccc2)cc1)N1CCCC1	inactive
Cc1ccc(-c2nnn(CC(=O)N(CCO)C(C(=O)NC(C)(C)C)c3ccncc3)n2)cc1 (stereo not drawn)	inactive
OC(COc1cccc(OCC(O)CN2CCCC2)c1)CN1CCCC1 (stereo not drawn)	inactive
CCN(C(=O)CSc1cccc[n+]1[O-])c1ccccc1	1.84 µM (active)
COc1cc(CNC2CCCC2)c(Br)cc1OCc1ccccc1	16.4 µM (active)

Compound	Potency
Cn1c2c(c(=O)n(C)c1=O)C(c1ccc(O)cc1)Nc1ccccc1O2 (stereo not drawn)	inactive
NC(=O)C1CCN(C(=O)c2ccc(C(F)(F)F)cc2)CC1	inactive
COc1ccc([N+](=O)[O-])cc1NC(=O)c1ccc(N(Cc2ccccc2C)S(C)(=O)=O)cc1	inactive
CC1(C(=O)NCc2ccco2)Cc2c(-c3ccc4c(c3)OCO4)ccnc2O1 (stereo not drawn)	0.58 µM (active)
Cc1cc(Nc2ccc(Br)cc2F)n2ncnc2n1	inactive
O=C(CCN1CCCO1)N1CCCC(N2CCN(c3cccc(C(F)(F)F)c3)CC2)C1 (stereo not drawn)	inactive
O=C(c1cccs1)N(C(=O)c1cccs1)c1ccccn1	inactive
CCOc1ccc(C(=O)Nc2cccc(SC)c2)cc1	9.2 µM (active)
COC(=O)c1ccccc1NC(=O)CSc1ccccn1	inactive
CC(NCC(=O)Nc1ccccc1C(=O)NC1CC1)c1ccccc1Cl (stereo not drawn)	inactive
CCN(CC)S(=O)(=O)c1ccc(-c2cn3ccc(C)cc3n2)cc1	inactive
COc1ccc(NC(=O)Cn2ncn3c(cc4ccccc43)c2=O)c(OC)c1OC	inactive
COc1ccc(S(=O)(=O)N2CCOCC2)cc1C(=O)Nc1nc2ccccc2s1	inactive
COc1ccc(Nc2cc(=O)oc3ccccc23)cc1	4.11 µM (active)
CCCN1CNC(=S)N(CCc2ccccc2)C1	inactive
CCC1(C)Cc2c(sc3[nH]c(=S)n(Cc4ccccc4)c(=O)c23)CO1 (stereo not drawn)	18.4 µM (active)
O=C(/C=C/c1c(Cl)cccc1Cl)NCc1ccccc1	inactive
C#CC(C)(CC)NC(=O)Cn1nnc(-c2ccc(OCc3c(F)cccc3Cl)cc2)n1 (stereo not drawn)	18.4 µM (active)
COc1ccccc1C(CNC(=O)c1cccc(NS(=O)(=O)c2ccc(Br)cc2)c1)N(C)C (stereo not drawn)	18.4 µM (active)
CC1(C)NC(=O)N(CC(=O)Nc2ccc(-c3ccccc3)cc2)C1=O	inactive
CO[C@H]1[C@@H]2C=CO[C@@H](O[C@H]3O[C@@H](CO)[C@H](O)[C@@H](O)[C@@H]3O)[C@@H]2[C@@]2(CO)O[C@@H]12	inactive
O=C1c2ccccc2C(=O)N1Cc1cc(-c2ccccc2Cl)no1	inactive

Compound	Potency
COC(=O)c1cccc(NC(=O)c2cccc(N3C(=O)CCC3=O)c2)c1	inactive
Cc1cccc(CSc2nc3c(c(=O)n2C)SCC3)c1	14.6 µM (active)
CCOC(=O)C1=C(CSc2nccn2C)NC(=O)NC1c1ccc(OC)cc1 (stereo not drawn)	inactive
COc1ccc(C2C(C(=O)Nc3ccccc3OC)=C(C)Nc3nnnn32)c(OC)c1 (stereo not drawn)	inactive
COC(=O)[C@H]1[C@H]2C[C@H]3c4[nH]c5ccccc5c4CCN3C[C@@H]2CC[C@@H]1O	inactive
C=CCOCCN(C)C1=NS(=O)(=O)c2ccccc21	inactive
COc1ccc(C2(C#N)CCC(C(=O)O)CC2)cc1OC1CCCC1 (stereo not drawn)	inactive
COc1cccc(CNC(=O)CCC2CCCN(C(=O)c3ccc(F)c(Cl)c3)C2)c1 (stereo not drawn)	18.4 µM (active)
Oc1ccc(-n2nnnc2SCc2c(F)cccc2Cl)cc1	inactive
CCOc1ccc(C2/C(=C(/O)c3ccc4c(c3)CC(C)O4)C(=O)C(=O)N2CCCn2ccnc2)cc1 (stereo not drawn)	inactive
COc1ccc(C2(O)C(=O)Nc3ccccc32)cc1 (stereo not drawn)	inactive
COc1ccc(NC(=O)NNC(=O)COc2cc(C)c(Cl)c(C)c2)c(OC)c1	inactive
CCOC(=O)c1cc(-c2ccccc2)n(-c2cccc(C(=O)Nc3cc(OC)cc(OC)c3)c2)c1C	inactive
CCOC(=O)Cc1ncccc1C(=O)Nc1ccc(OC(F)(F)F)cc1	14.6 µM (active)
N#Cc1ccc(OCC(=O)NC(=O)NC2CCS(=O)(=O)C2)cc1 (stereo not drawn)	inactive
CC(=O)OC(C(=O)NCCc1ccccc1)c1cccnc1 (stereo not drawn)	inactive
COCCOC1CCN(C(=O)c2ccc(OC)c(OC3CCN(C(C)C)CC3)c2)CC1	inactive
C=CCN1CCN(c2ccncc2S(=O)(=O)N2CCN(C)CC2)CC1	inactive
CC(=O)c1cccc(NC(=O)c2ccncc2)c1	inactive
NC(=O)c1ccccc1N(Cc1ccccc1)S(=O)(=O)c1ccccc1	inactive
Cc1c(C(=O)CN2CCOCC2)[nH]c2ccccc12	inactive
CC1(C)OC2CC3C4CCC5=CC(=O)CCC5(C)C4(F)C(O)CC3(C)[C@]2(C(=O)CCl)O1 (stereo partly drawn)	inactive

Compound	Potency
O=C(N[C@@H](Cc1c[nH]c2ccccc12)C(=O)O)OCC1c2ccccc2-c2ccccc21	inactive
CC(CC(=O)N1CCN(c2ccccc2)CC1)c1ccccc1 (stereo not drawn)	inactive
Cc1ccc(C(=O)N2CC(=O)Nc3ccccc32)o1	inactive
COc1ccc(OC)c(C2N(c3ccccn3)C(=O)C3CCCN32)c1 (stereo not drawn)	inactive
CCOC(=O)C(=CNc1cccc(C)n1)C(=O)OCC	inactive
Cc1ccn2c(Nc3ccc4c(c3)OCCO4)c(-c3ccc(C)s3)nc2c1	inactive
CCc1nc2c(OCC(=O)C(C)(C)C)cccn2c1N(C)C(=O)c1ccccc1F	inactive
NC1=NN(c2cccc(C(=O)O)c2)C(=O)C1	inactive
Cc1cccc(C)c1NC(=O)CSc1ccc([N+](=O)[O-])cn1	inactive
CCC1(C(=O)c2ccccc2)C(c2cccc([N+](=O)[O-])c2)C1(C(=O)OC)C(=O)OC (stereo not drawn)	13 µM (active)
CCc1ccccc1NC(=O)c1ccc2c(c1)CCN2S(C)(=O)=O	inactive
Cc1cccc(C)c1OCC(O)CN1CCCCC1 (stereo not drawn)	inactive
CCOC(=O)Nc1ccc2c(c1)N(C(=O)CCCl)c1ccccc1[S@]2=O	3.66 µM (active)
COc1cccc(CNc2nc(NCc3cccs3)nc3ccsc23)c1	10.3 µM (active)
Cc1ccc(OCC(=O)Nc2nnc(-c3ccco3)s2)cc1	inactive
COc1ccc(NC(C)=O)cc1NC(=O)CN1CCN(c2ccc(F)cc2)CC1	inactive
O=C(C=CC(=O)Nc1ccc(F)cc1F)Nc1ccc(F)cc1F	inactive
Cc1nnc(SCC(=O)NCc2ccccc2Cl)c2nn(-c3ccccc3)c(C)c12	23.1 µM (active)
Cc1nnc(C)n1/N=C/c1ccc(C(C)C)cc1	inactive
CN/C(=C\[N+](=O)[O-])NCCSCc1csc(CN(C)C)n1	inactive
OCCC1CN(Cc2cnc(-c3ccccc3)s2)CCN1CCc1ccccc1 (stereo not drawn)	8.2 µM (active)
Cc1ccc(SC(=O)COc2ccc(C)c(C)c2)cc1	inactive

Compound	Potency
COc1cccc(NC(=O)N2CCCC2C(=O)NC2CCCCC2)c1 (stereo not drawn)	inactive
CC1CCCCN1S(=O)(=O)c1ccc(C(=O)Nc2nnc(-c3cccs3)o2)cc1 (stereo not drawn)	5.8 µM (active)
Cc1ccc(C(=O)NCC(=O)O)cc1S(=O)(=O)N1CCCCC1	inactive
Cc1nc2nc(SCC(=O)c3ccccc3)[nH]c2cc1Br	inactive
CCCCc1nc(NCCN)c(C#N)c2c1CSC(C)(C)C2	20.6 µM (active)
O=C(O)C1C2C=CC(C2)C1C(=O)N1CCN(CCO)CC1 (stereo not drawn)	inactive
CC(=O)N1CCC(C(=O)OCc2ccc(Cl)cc2)(c2ccccc2)CC1	11.6 µM (active)
COc1cccc(NC(=O)CSc2nnc(Cc3ccc(OC)c(OC)c3)o2)c1	inactive
CC(=O)c1sc(NC(=O)CCN2C(=O)C3CC=CCC3C2=O)nc1-c1ccccc1 (stereo not drawn)	inactive
Cc1csc(CN(C)C(=O)CC2C(=O)NCCN2CC(C)(C)C)n1 (stereo not drawn)	inactive
CN1CCN(CC(O)COCc2ccc3c(c2)OCO3)CC1 (stereo not drawn)	inactive
Cc1ccc2[nH]c(=O)c(CC=C(Cl)Cl)c(C)c2c1	inactive
CSc1ncc(C(=O)NCc2ccccc2Cl)c(C(F)(F)F)n1	inactive
CC(=O)O[C@H]1c2ccccc2-c2ccccc2[C@@H]1OC(C)=O	inactive
Cc1cc(C)c2c(=O)n3c(nc2c1)C(CC(C)C)NC(=O)c1cc2ccccc2cc1-3 (stereo not drawn)	4.61 µM (active)
CCOc1ccc(C2C(C#N)=C(N)N(N(C)C)C3=C2C(=O)CCC3)cc1 (stereo not drawn)	inactive
CCC(=O)N1c2ccccc2NC2=C(C(=O)CCC2)C1c1ccco1 (stereo not drawn)	inactive
O=C(/C=C/c1ccco1)NC(=S)N1CCCCC1	inactive
O=C(O)c1cccc(NC(=S)N/N=C/c2c[nH]c3ccccc23)c1	inactive
Cc1cc(C)n(-c2ccc(C(=O)O)cc2[N+](=O)[O-])n1	inactive
